Laboratory results: PubChem BioAssay
Inconclusive results are not listed. Active and inactive are the calls of the source.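 Rule for the calls, unless noted: active = viability increase at or above a cutoff of the median across tested compounds plus 3 SD (cut at about 8.5% in these data, passing the limit was not always enough); inconclusive = some gains above the cutoff, reason not given; inactive = the rest.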

What was measured:
[1] = reducers of endogenous Her2 protein level, primary screen, SKBR3 breast tumor cells, AlphaScreen, ATP viability (AID 461;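 active = Her2 level under about 52% in both replicate screens, with viability over 70% of control, limit read from the data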;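 for Her2 level: lower value means less Her2 protein in the cells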;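 for viability: percent of carrier control wells set as 100% viability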); conditions: 18-24 h, measured here: SKBR3 viability, ATP luminescence, at 10 µM
[2] = target: Receptor tyrosine-protein kinase erbB-2 (Homo sapiens) (UniProt P04626); experiment: as above; conditions: 18-24 h, at 10 µM, stronger effect = lower value
Receptor tyrosine-protein kinase erbB-2 (Homo sapiens), sequence (P04626 whole entry, looked up): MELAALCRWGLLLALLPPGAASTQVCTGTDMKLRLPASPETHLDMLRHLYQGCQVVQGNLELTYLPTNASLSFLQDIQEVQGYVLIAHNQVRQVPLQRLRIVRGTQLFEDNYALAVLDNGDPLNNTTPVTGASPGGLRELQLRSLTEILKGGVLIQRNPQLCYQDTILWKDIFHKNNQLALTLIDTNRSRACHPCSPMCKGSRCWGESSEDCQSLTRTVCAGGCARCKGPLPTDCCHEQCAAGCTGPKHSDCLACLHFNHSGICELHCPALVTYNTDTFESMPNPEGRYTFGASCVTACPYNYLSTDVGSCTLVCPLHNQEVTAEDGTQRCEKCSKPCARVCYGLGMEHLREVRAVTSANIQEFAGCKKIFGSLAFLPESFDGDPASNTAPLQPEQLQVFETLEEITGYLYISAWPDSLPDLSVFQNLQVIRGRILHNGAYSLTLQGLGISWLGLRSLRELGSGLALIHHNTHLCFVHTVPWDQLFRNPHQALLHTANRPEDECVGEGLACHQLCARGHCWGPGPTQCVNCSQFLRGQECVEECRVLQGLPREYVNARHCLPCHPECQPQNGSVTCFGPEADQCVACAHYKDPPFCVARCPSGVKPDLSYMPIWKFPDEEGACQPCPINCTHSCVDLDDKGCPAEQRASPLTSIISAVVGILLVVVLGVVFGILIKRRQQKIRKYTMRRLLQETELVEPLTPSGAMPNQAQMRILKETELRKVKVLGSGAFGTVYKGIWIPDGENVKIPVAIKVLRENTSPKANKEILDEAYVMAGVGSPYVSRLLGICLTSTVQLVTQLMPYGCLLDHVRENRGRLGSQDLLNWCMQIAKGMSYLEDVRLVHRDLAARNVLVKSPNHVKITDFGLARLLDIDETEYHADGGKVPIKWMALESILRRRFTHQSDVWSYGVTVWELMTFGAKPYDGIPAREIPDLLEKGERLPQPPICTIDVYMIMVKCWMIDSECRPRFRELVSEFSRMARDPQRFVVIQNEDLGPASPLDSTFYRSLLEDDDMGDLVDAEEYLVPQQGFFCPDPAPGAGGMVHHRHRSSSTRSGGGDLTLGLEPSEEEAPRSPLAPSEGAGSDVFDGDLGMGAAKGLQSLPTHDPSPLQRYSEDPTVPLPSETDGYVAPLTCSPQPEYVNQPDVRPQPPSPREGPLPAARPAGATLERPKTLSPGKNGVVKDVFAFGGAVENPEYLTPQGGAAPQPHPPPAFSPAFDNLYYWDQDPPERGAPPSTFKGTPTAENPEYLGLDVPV

[3] = SK-BR-3 cell growth inhibitors, pilot screen, 24 h, human (AID 572;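 active = viability at or below 10% of carrier control in both of two separate runs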;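 note: compound exposure lasted between 18 and 24 h rather than exactly 24 h; 100% = carrier-treated control wells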); conditions: SK-BR-3 viability, CellTiter-Glo luminescence, at 10 µM, stronger effect = lower value
[4] = HUVEC growth inhibition – cell-based, human, primary screen (AID 575;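 active = viability at or below 30% in both replicate assays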;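 note: 100% = median of untreated cell wells with 0.1% DMSO on each plate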); conditions: HUVEC proliferation, CellTiter-Glo luminescence, 72 h; at 10 µM; stronger effect = lower value
[5] = growth inhibitors of H69AR lung tumor, primary screen, human, duplicate replicates (AID 580;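 active = viability at or under a set limit in both replicates, limit being median viability minus 3 SD, cut at about 48% in these data, passing the limit was not always enough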;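 note: 100% = mean luminescence of untreated wells and 0% = no signal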); conditions: H69AR lung tumor cells viability, ATP luminescence, 72 h; at 10 µM; stronger effect = lower value
[6] = reversal of MRP1-mediated doxorubicin resistance, pilot screen, H69AR cells, doxorubicin co-treatment (AID 601;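 active = viability loss from added drug above about 55%, and viability with drug at most 40%, in both replicates, limit read from the data, passing the limit was not always enough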); conditions: CellTiter-Glo, 72 h, at 10 µM; for differential viability (reversal): stronger effect = higher value
[7] = 384-well plate pilot, post-Golgi transport modulator project, inhibition of yeast transport mutant growth (AID 636; in the data active = inhibition above about 31%); conditions: absorbance 615 nm, about 18 h, stronger effect = higher value
[8] = growth suppression of yeast trafficking mutant, preliminary HTS, modulators of trafficking downstream of Golgi apparatus project, 1536-format plate, OD 615 nm (AID 637; in the data active = inhibition above about 30%); conditions: yeast transport mutant growth, absorbance 615 nm, 18 h; stronger effect = higher value
[9] = OD615 S. cerevisiae growth inhibition, permissive medium, pilot counter-assay, permissive growth control for S. cerevisiae lifespan shortening project (AID 705;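 active = growth inhibition above 25% in both replicates, a cutoff set 3 SD above the mean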); conditions: OD615, 24 h, at 10 µM, stronger effect = higher value
[10] = Restrictive medium S. cerevisiae growth inhibition, OD615, pilot screen of yeast lifespan reduction project, restrictive growth control (AID 706;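 active = growth inhibition above a set limit, 3 SD over mean compound inhibition, in both replicates, cut at about 43% in these data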;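 note: modified DeaD lifespan yeast strain shifted to restrictive glucose medium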); conditions: OD615, 48 h, at 10 µM, stronger effect = higher value
[11] = viability gain of MRP-1-high H69AR cells under doxorubicin, pilot screen, MRP-1 activator project, CellTiter-Glo, duplicate (AID 807); conditions: H69AR viability with doxorubicin, CellTiter-Glo luminescence; at 10 µM; stronger effect = higher value;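 note: compound pretreatment 18-22 h then 72 h combined with doxorubicin; 0% = doxorubicin alone and 100% = vehicle without doxorubicin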
[12] = growth suppression of beta-catenin knockout HCT116, pilot screen, human colon tumor cells (AID 823;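 active = cell viability at or below a set limit in both duplicate runs, the limit being the all-compound median minus 4 SD, cut at about 23% in these data, passing the limit was not always enough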;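 note: 0% = wells killed by 20 µM Hyamine and 100% = untreated DMSO cell wells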); conditions: CellTiter-Glo, 60 h, at 10 µM, stronger effect = lower value
[13] = growth suppression of PTEN-deleted HCT116, pilot screen, cell-based, HCT116 clonal line, CellTiter-Glo (AID 824;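 active = viability at or below 27.92% in each of two runs, the all-compound median minus 4 SD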;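 note: 0% = 20 µM Hyamine control and 100% = vehicle cell control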); conditions: 60 h, at 10 µM, stronger effect = lower value
[14] = inhibitors of the yeast RAM network, pilot screen, dse1pr::URA3 reporter, 5-FOA selection (AID 869;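 active = inhibition over a set limit, the all-compound mean plus 3 SD, in both replicate runs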;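 note: 0% = DMSO wells with no growth and 100% = 10 µM 1-NA-PP1 with full growth; RAM network block rescues cells from 5-FOA so hits raise OD615 growth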); conditions: S. cerevisiae dse1pr::URA3 5-FOA growth, OD615, 2 d; at 10 µM; stronger effect = higher value; strain carries analog-sensitive mutant Cbk1 kinase
[15] = RAM signaling pathway blockade in yeast – S. cerevisiae, Pdr1DBD-CYC8 efflux-inhibited sensitized strain, primary screen (AID 1298;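 active = RAM network inhibition above 8.4% in each of two replicates, 3 SD over the compound average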;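 note: 0% = DMSO untreated cells without growth and 100% = 10 µM 1-NA-PP1 full growth; higher means more yeast growth rescued from 5-FOA killing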); conditions: S. cerevisiae cbk1-as DSE1-URA3 strain, 5-FOA growth OD615, 2 d; at 50 µM; stronger effect = higher value
[16] = H69AR cells + 2 uM doxorubicin, measured here: viability with 2 uM doxorubicin, stronger effect = lower value
[17] = H69AR cells, compound alone cytotoxicity

Compound	viability [1] [%]	Her2 level [2]	viability [3]	viability [4]	viability [5]	differential viability (reversal) ([6]; H69AR cells + 2 uM doxorubicin)	viability [6, 16] [%]	viability [6, 17] [%]	inhibition [7]	inhibition [8]	growth inhibition [9]	growth inhibition [10]	viability increase [11]	viability [12]	viability [13]	inhibition [14]	RAM network inhibition [15]
COc1ccc(OC)c(C2=NOC(C(=O)Nc3cc(C)nn3-c3ccccc3)C2)c1 (stereo unspecified)	86.5	106% (inactive)	86.5% (inactive)	114% (inactive)	95.2% (inactive)	9.74% (inactive)	85.5	95.2	-2.56% (inactive)	-0.33% (inactive)	-7.35% (inactive)	-4.62% (inactive)	0.16% (inactive)	94.2% (inactive)	94.9% (inactive)	1.83% (inactive)	7.22% (inactive)
Cc1cccc(-n2ncc3c(NCCCn4ccnc4)ncnc32)c1	91.5	93.5% (inactive)	91.5% (inactive)	111% (inactive)	88.6% (inactive)	3.66% (inactive)	84.9	88.6	2.13% (inactive)	-3.67% (inactive)	-2.31% (inactive)	-0.87% (inactive)	-0.65% (inactive)	92.9% (inactive)	99.5% (inactive)	1.1% (inactive)	-0.32% (inactive)
CN1CCC(NC(=O)c2cccs2)CC1	106	90% (inactive)	106% (inactive)	84.7% (inactive)	91% (inactive)	7.9% (inactive)	83.1	91	-4.13% (inactive)	7.5% (inactive)	9.33% (inactive)	17.3% (inactive)	-0.16% (inactive)	96.7% (inactive)	94.9% (inactive)	0.86% (inactive)	1.18% (inactive)
O=C(NCCOC(=O)C1COc2ccccc2O1)C1COc2ccccc2O1 (stereo unspecified)	92.5	95% (inactive)	92.5% (inactive)	88.5% (inactive)	103% (inactive)	10.3% (inactive)	92.6	103	-6.76% (inactive)	-2.79% (inactive)	-7.82% (inactive)	-1.52% (inactive)	0.34% (inactive)	102% (inactive)	100% (inactive)	0.095% (inactive)	0.89% (inactive)
COc1cccc(C2C(C(N)=O)=C(C)Nc3nc(-c4ccccc4Cl)nn32)c1 (stereo unspecified)	79.5	92.5% (inactive)	79.5% (inactive)	69.3% (inactive)	92.1% (inactive)	15.7% (inactive)	76.4	92.1	-5.33% (inactive)	-2.83% (inactive)	-0.045% (inactive)	-2.87% (inactive)	-2.66% (inactive)	67.2% (inactive)	72.2% (inactive)	-0.135% (inactive)	2.34% (inactive)
CCOc1cccc(OCCCCn2ccnc2)c1	87	75.5% (inactive)	87% (inactive)	97.3% (inactive)	85.4% (inactive)	-3.44% (inactive)	88.8	85.4	3.92% (inactive)	-2.46% (inactive)	-3.35% (inactive)	-16.8% (inactive)	-0.4% (inactive)	49% (inactive)	62.3% (inactive)	2.19% (inactive)	1.84% (inactive)
Cc1cc(C)cc(NC(=O)CSc2nnc(Cc3cccn3C)n2-c2ccc(F)cc2)c1	87	84% (inactive)	87% (inactive)	63.1% (inactive)	86.6% (inactive)	14% (inactive)	72.6	86.6	-1.2% (inactive)	-11.5% (inactive)	3.92% (inactive)	14.7% (inactive)	-4.83% (inactive)	74.6% (inactive)	71.6% (inactive)	3.69% (inactive)	7.38% (inactive)
O=C(COc1ccc2ccccc2c1)N1CCCC1	101	88.5% (inactive)	101% (inactive)	85.3% (inactive)	90% (inactive)	8.64% (inactive)	81.4	90	0.38% (inactive)	-6% (inactive)	-2.41% (inactive)	-2.41% (inactive)	-0.13% (inactive)	96.2% (inactive)	101% (inactive)	0.745% (inactive)	6.48% (inactive)
Cn1cccc1Cc1nnc(SCC(=O)NCc2ccc(F)cc2)n1-c1ccc(F)cc1	94.5	108% (inactive)	94.5% (inactive)	80.9% (inactive)	89% (inactive)	-4% (inactive)	93	89	-1.07% (inactive)	13.3% (inactive)	-3.33% (inactive)	8.56% (inactive)	-0.43% (inactive)	97.6% (inactive)	93.4% (inactive)	2.13% (inactive)	6.3% (inactive)
Cn1c(/C=N/n2cnnc2)nc2ccccc21	100	78% (inactive)	100% (inactive)	105% (inactive)	83.4% (inactive)	-14.4% (inactive)	97.8	83.4	-0.26% (inactive)	-5% (inactive)	-4.11% (inactive)	-2.04% (inactive)	-3.76% (inactive)	94% (inactive)	94.2% (inactive)	0.41% (inactive)	5.84% (inactive)
COCCCN(C)C1CCN(C(=O)Nc2ccc(F)cc2)CC1	106	124% (inactive)	106% (inactive)	109% (inactive)	89% (inactive)	-5.42% (inactive)	94.4	89	-3.47% (inactive)	-1.5% (inactive)	-6.78% (inactive)	3.39% (inactive)	0.68% (inactive)	103% (inactive)	105% (inactive)	0.185% (inactive)	8.93% (inactive)
Cc1ccc(-c2nc3cc(NC(=O)C(C)C)ccc3o2)cc1	87	112% (inactive)	87% (inactive)	73.5% (inactive)	82.4% (inactive)	-1.22% (inactive)	83.6	82.4	-1.92% (inactive)	-10.3% (inactive)	-11.2% (inactive)	-21.9% (inactive)	-5.7% (inactive)	82.6% (inactive)	73.5% (inactive)	3.04% (inactive)	5.12% (inactive)
CC1=C(C(=O)OC(C)C)C(c2cccc(F)c2)n2ncnc2N1 (stereo unspecified)	103	112% (inactive)	103% (inactive)	101% (inactive)	90.7% (inactive)	-1.02% (inactive)	91.7	90.7	0.27% (inactive)	3.83% (inactive)	-7.79% (inactive)	-4.85% (inactive)	0.62% (inactive)	103% (inactive)	100% (inactive)	1.74% (inactive)	5.32% (inactive)
CCCOC(=O)C1C2C=CC3(CN(c4cccc(Cl)c4)C(=O)C13)O2 (stereo unspecified)	102	85% (inactive)	102% (inactive)	90.4% (inactive)	83% (inactive)	-10.8% (inactive)	93.8	83	-2.93% (inactive)	-0.16% (inactive)	-4.19% (inactive)	-9.97% (inactive)	-2.05% (inactive)	101% (inactive)	97.4% (inactive)	-0.245% (inactive)	3.71% (inactive)
Cc1cc(C)n(-c2ccc(N3CCOCC3)nn2)n1	108	99% (inactive)	108% (inactive)	98.1% (inactive)	89.5% (inactive)	-4.32% (inactive)	93.8	89.5	0% (inactive)	0% (inactive)	1.14% (inactive)	10.2% (inactive)	-0.17% (inactive)	103% (inactive)	101% (inactive)	0.245% (inactive)	-0.52% (inactive)
Cc1cc(C)c(C(=O)Nc2ccc(S(=O)(=O)Nc3onc(C)c3C)cc2)c(C)c1	110	100% (inactive)	110% (inactive)	79.5% (inactive)	93.4% (inactive)	6.5% (inactive)	86.9	93.4	-6.27% (inactive)	-1.48% (inactive)	-15% (inactive)	-9.75% (inactive)	2.97% (inactive)	93.3% (inactive)	95.3% (inactive)	2.68% (inactive)	10.4% (inactive)
Cc1cc(NC(=O)COc2cccc(C)c2C)no1	96	102% (inactive)	96% (inactive)	94.2% (inactive)	108% (inactive)	15.6% (inactive)	92.5	108	-0.53% (inactive)	-4.26% (inactive)	-0.27% (inactive)	6.53% (inactive)	3.52% (inactive)	102% (inactive)	105% (inactive)	2.08% (inactive)	2.68% (inactive)
c1ccc2c(c1)nc(NCCN1CCOCC1)c1nncn12	92	102% (inactive)	92% (inactive)	109% (inactive)	94.7% (inactive)	8.78% (inactive)	85.9	94.7	-1.67% (inactive)	2.5% (inactive)	-10.4% (inactive)	-3.62% (inactive)	1.59% (inactive)	103% (inactive)	103% (inactive)	-0.055% (inactive)	-0.1% (inactive)
